# Assay results taken from PubChem BioAssay AID504333 (National Center for Advancing Translational Sciences (NCATS), 2011).
# About 16,000 (4.4%) of roughly 360,000 compounds were called active. Another 9% or so got no clear call; they are omitted. For the sample, actives were picked, then their nearest neighbours and some compounds at random. Values without a mark were called inactive. Calls follow the shape of the dose curve; as a rule, active = well fitted inhibition curve with a large enough effect; inconclusive = small, poorly fitted or top-dose-only effect; inactive = no such curve, though single readings can be large or run the other way.
# Target: Bromodomain adjacent to zinc finger domain protein 2B (Homo sapiens) (UniProt Q9UIF8)
# Test: qHTS Assay for Inhibitors of BAZ2B; also: nearly all actives have a fitted effect of over 60% in size
# Settings: AlphaScreen BAZ2B-H3K14Ac peptide displacement; series mostly up to 114 µM; activity change, negative = inhibition: at the top concentration
# Outline: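 AlphaScreen luminescence quantifies BAZ2B engagement of H3K14Ac peptide; the protein and biotinylated peptide are both at 50 nM final, buffer PBS pH 7.4 with 0.01% Tween-20, all steps at room temperature.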
# % is scaled to controls: 0 for no effect and ±100 for the full control effect; potency is read from the fitted curve at half-maximal effect.
# Sequence of Bromodomain adjacent to zinc finger domain protein 2B (Homo sapiens) (Q9UIF8 whole entry, looked up, the tested form may be a part): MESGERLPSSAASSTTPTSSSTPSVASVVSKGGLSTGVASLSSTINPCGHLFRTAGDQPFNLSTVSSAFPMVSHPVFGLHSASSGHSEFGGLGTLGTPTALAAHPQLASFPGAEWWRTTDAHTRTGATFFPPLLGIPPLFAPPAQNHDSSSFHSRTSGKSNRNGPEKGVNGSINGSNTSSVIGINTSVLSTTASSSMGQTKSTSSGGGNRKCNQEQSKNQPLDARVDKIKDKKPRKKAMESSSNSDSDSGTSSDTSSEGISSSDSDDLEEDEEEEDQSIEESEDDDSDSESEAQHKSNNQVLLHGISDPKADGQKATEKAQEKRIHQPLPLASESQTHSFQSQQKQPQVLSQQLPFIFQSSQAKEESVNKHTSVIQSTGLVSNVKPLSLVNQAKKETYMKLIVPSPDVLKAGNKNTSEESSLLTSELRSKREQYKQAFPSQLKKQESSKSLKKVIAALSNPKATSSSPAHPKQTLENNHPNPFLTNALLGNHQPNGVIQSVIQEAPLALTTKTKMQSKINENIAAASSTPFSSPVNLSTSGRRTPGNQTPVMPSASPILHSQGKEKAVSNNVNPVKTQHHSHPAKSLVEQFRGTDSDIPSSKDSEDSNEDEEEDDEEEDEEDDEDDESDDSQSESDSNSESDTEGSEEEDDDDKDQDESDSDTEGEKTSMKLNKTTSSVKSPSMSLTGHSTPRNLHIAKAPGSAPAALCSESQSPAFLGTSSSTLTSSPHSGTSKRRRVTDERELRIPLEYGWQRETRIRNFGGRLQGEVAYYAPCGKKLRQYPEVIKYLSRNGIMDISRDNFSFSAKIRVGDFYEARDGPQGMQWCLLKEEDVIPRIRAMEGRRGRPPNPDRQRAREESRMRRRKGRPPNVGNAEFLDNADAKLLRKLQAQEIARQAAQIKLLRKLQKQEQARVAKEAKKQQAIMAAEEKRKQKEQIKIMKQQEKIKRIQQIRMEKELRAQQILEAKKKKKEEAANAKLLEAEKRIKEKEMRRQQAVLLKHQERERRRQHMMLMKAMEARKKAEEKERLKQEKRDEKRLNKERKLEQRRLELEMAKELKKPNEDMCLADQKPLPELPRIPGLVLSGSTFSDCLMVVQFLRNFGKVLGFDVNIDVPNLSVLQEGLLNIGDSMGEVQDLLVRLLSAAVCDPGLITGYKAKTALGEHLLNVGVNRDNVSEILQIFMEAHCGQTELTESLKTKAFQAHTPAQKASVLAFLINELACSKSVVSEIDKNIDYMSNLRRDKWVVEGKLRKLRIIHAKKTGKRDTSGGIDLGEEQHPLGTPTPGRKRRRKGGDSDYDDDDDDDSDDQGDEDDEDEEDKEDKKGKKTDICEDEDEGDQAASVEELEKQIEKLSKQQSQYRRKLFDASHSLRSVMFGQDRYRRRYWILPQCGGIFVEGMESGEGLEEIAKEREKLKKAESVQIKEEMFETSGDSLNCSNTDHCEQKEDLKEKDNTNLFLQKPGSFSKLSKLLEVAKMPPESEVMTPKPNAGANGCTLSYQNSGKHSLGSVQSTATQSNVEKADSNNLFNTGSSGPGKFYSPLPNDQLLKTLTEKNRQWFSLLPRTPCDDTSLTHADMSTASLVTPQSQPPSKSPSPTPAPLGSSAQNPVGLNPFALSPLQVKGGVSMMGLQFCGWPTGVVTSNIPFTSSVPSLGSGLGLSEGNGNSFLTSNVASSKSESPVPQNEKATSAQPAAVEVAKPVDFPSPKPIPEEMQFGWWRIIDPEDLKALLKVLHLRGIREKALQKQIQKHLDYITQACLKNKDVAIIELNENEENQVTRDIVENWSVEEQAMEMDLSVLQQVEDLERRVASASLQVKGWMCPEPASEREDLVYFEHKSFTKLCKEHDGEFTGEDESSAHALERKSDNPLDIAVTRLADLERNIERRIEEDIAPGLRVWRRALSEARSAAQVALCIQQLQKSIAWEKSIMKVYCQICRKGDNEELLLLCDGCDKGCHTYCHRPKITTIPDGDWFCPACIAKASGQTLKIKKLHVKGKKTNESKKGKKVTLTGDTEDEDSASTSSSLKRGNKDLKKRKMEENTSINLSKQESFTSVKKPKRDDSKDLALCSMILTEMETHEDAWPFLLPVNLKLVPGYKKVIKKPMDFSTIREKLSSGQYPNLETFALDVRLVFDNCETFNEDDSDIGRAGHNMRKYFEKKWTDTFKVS
Structure (SMILES),"activity change, negative = inhibition",Potency
CCc1ccc2nc(N(CCCN(C)C)C(=O)c3ccc4c(c3)OCCO4)sc2c1,5.24%,
COc1ccccc1-n1c(-c2ccc(C)cc2)cn2c3c(=O)n(C)c(=O)n(C)c3nc12,-25.8%,
CCC(=O)N1CCc2cc(CNC(=O)Nc3ccccc3Cl)ccc21,-7.45%,
CC(=O)N1CCCc2cc(S(=O)(=O)N3CCC(C(=O)NCc4ccc(F)cc4)CC3)ccc21,-6.68%,
O=C(COC(=O)c1ccccc1SCC(=O)N1CCCC1)Nc1ccccc1OC(F)F,3.45%,
CCOC(=O)C1CCCN(C(=O)c2ccc(-n3ccc4ccccc43)s2)C1 (centres undefined),50%,
CCN(CC)c1nn2c(=O)c(C(=O)NCCc3ccccc3)cnc2s1,-3.02%,
Cc1ccc(NC(=O)CSc2nnc3[nH]c(=O)cc(C)n23)cc1Cl,1.62%,
CCc1ccc(NC(=O)c2cc(S(=O)(=O)NC3CCCCCC3)ccc2F)cc1,-1.62%,
Cc1cc(C)nc(N/N=C/c2ccc([N+](=O)[O-])o2)n1,-25.2%,
CCc1nc(-c2cc(S(=O)(=O)N3CCN(c4ccc(OC)cc4)CC3)ccc2OC)no1,-33.9%,
COc1cccc2cc(-c3nc(Cl)c4c5c(sc4n3)CC(C)CC5)c(=O)oc12 (centres undefined),6.24%,
Cc1oc(-c2ccccc2)nc1Cn1c(SCc2cccc(C(F)(F)F)c2)nc2cccnc21,-3.84%,
Cc1ccc(NC2=NC(c3ccccc3)n3c(nc(C)cc3=O)N2)cc1 (centres undefined),12.2%,
Cc1ccc2nc(/C(C#N)=C/c3ccc(-c4ccc(C(=O)OC(C)C)cc4)o3)[nH]c2c1,-14.2%,
CCS(=O)(=O)N1CCc2cc(C(=O)N3CCN(c4ccccc4OC)CC3)ccc21,-2.3%,
CCn1c2ccccc2c2cc(NC(=O)COC(=O)c3ccccc3Br)ccc21,-36.9%,
NC(=O)C1=C[C@H](c2csc3ccccc23)C[C@H](OCc2ccc(CO)cc2)O1,-1.46%,
CCOC(=O)C1CCCN(CC(=O)Nc2cc(C)c3c(=O)oc4ccccc4c3n2)C1 (centres undefined),-4.19%,
CCc1cc2c(cc3c(=O)n(CC(=O)N4CCN(c5cc(Cl)ccc5C)CC4)ncn32)s1,5.16%,
Cc1ccc(Nc2cc(C)nc3c(C)ccc([N+](=O)[O-])c23)cc1,,10 µM (active)
O=C(O)C1=C[C@H](c2cccs2)C[C@H](OCCCCO)O1,,79.4 µM (active)
COc1ccc(Cn2ccnc2SCC(=O)NCc2ccco2)cc1,-14.3%,
O=C(Nc1nnc(C2CC2)s1)c1ccccn1,,5.62 µM (active)
COc1ccc(/C=C/c2noc(-c3ccccc3O)n2)cc1OC,4.53%,

Structure (SMILES),"activity change, negative = inhibition",Potency
CC(=O)NCc1ccc(-c2csc(NC(=O)CCCc3nc4ccccc4c(=O)[nH]3)n2)cc1,-1.79%,
COc1cccc(NC(=O)c2ccc3c(SCC(=O)O)c4c(nc3c2)CCCC4)c1,-23.9%,
C/C(=N/NC(=O)c1ccn(C)n1)c1ccncc1,-32%,
Cc1cc(C)cc(N)c1,0.691%,
Cc1ccc(C(=O)NC(=S)Nc2ccccc2C)cc1,,89.1 µM (active)
S=C(c1ccccc1)N1CCCC1,5.22%,
CN1C=CC=C/C1=C1\SC(=S)N(Cc2ccccc2)C1=O,,50.1 µM (active)
O=Cc1c(Nc2ccccc2Cl)nc2ccccn2c1=O,,50.1 µM (active)
COc1ccc(CCNC(=O)c2c3c(nc4ccccc24)C(=O)N(C2CCCCC2)C3)cc1OC,-11.2%,
CCCCCn1c(=O)[nH]c2cc(C(=O)Nc3ccc(F)cc3)ccc2c1=O,-13.7%,
CCOC(=O)c1c(S(=O)(=O)NCC(=O)Nc2ccc(Cl)c(C(F)(F)F)c2)c(C)n(C)c1C,,inactive
Cc1oc2ccc(O)c(CN3CCC(C)CC3)c2c1C(=O)Nc1ccccc1,-11.6%,
CCN(Cc1ccccc1)Cc1c(O)ccc2c(=O)c(-c3ccc(Cl)cc3Cl)coc12,-1.44%,
Cc1cc(-c2csc(N)n2)c(C)n1-c1ccccc1,,44.7 µM (active)
Cc1cc(NC(=O)CSc2nc3cc(Cl)ccc3c(=O)n2Cc2ccco2)no1,-20.2%,
COc1cccc(N=C2SC(C(=O)Nc3cccc(Cl)c3)CC(=O)N2C)c1 (centres undefined),0.78%,
COc1cc(C2C(C(=O)c3ccc(C)o3)=C(O)C(=O)N2Cc2cccnc2)ccc1O (centres undefined),,56.2 µM (active)
CCOC(=O)CNC(=O)N1c2ccccc2Sc2ccccc21,1.76%,
CCOC(=O)c1ccc[n+](CC(=O)Nc2ccccc2OC(F)F)c1,-1.09%,
Cc1ccc(NC(=O)COC(=O)CCc2nc3ccccc3n2-c2ccccc2)c(C)c1,-4.05%,
Cc1cc2nn(-c3ccc(Cl)cc3)nc2cc1NC(=O)C(C)C,0.62%,
Oc1cc2c(cc1O)CN(C(=S)NCCc1ccc(Cl)cc1)CCC2,,44.7 µM (active)
Cc1ccccc1NC(=O)c1cc(S(=O)(=O)Nc2cccc(C(=O)O)c2)ccc1Cl,-0.0282%,
CC(O)c1ccc(OCCN(C)c2ccccn2)cc1 (centres undefined),0.0135%,
N#Cc1nc(COc2ccc(Cl)cc2)oc1N1CCCC1,,39.8 µM (active)

Structure (SMILES),"activity change, negative = inhibition",Potency
C/C=C/c1ccc(OCCCCN2CCC(C)CC2)c(OC)c1,,35.5 µM (active)
CCCCN1C(=O)C(C)=C(C)C1OCCc1ccc(OC)c(OC)c1 (centres undefined),13.3%,
N#Cc1nc(/C=C/c2ccc(F)cc2)oc1NC1CCCCC1,-4.26%,
Cc1c(CCC(=O)O)c(=O)oc2c(C)c(OCc3ccccc3Cl)ccc12,,70.8 µM (active)
Cc1ccc(NC(=O)C2CCN(S(=O)(=O)c3cc(-c4noc(C)n4)ccc3C)CC2)c(C)c1,-7.07%,
CSc1nc2ccc(S(=O)(=O)N3CCc4ccccc43)cc2s1,8.85%,
Cc1cccc(N2CCN(c3c(CN4CCCC4)c(=O)oc4ccccc34)CC2)c1C,-9.79%,
CCOc1ccc(C(=O)c2cn(Cc3ccccc3OC)c3ccc(F)cc3c2=O)cc1,-19.9%,
O=Cc1c(N2CCN(c3cccc(Cl)c3)CC2)nc2ccccn2c1=O,-33.1%,
O=C(CCc1ccccc1)NNc1ccc(F)cc1,-4.02%,
COc1ccc(C(=O)Nc2onc3c2CCCC3)cc1,-3.98%,
O=C(NCc1ccccc1Cl)c1cccn1-c1nnc(N2CCCCC2)s1,-15%,
CCN1C(=O)c2ccccc2Sc2ccc(NC(=O)Cc3ccc(OC)cc3)cc21,-3.41%,
CCOC(=O)c1cc2cc3ccccc3cc2oc1=O,-24.2%,
COC(=O)c1ccc(-c2c(-c3ccccc3)ncc3cc(OC)c(OC)cc23)cc1,,56.2 µM (active)
Cc1cs/c(=N\N=C\c2ccc(O)cc2)n1Cc1ccco1,,44.7 µM (active)
COCCNCCOCCOc1cccc(OC)c1,-19%,
CCc1nc2nc(C)cc(Nc3ccc(F)c(Cl)c3)n2n1,1.95%,
Oc1cccc(/C=N/Nc2ccc(Cl)nn2)c1O,,8.91 µM (active)
N#Cc1ccc(Oc2cc(C(F)(F)F)nc(-c3ccccn3)n2)cc1,-6.1%,
CCCS(=O)(=O)c1c(Nc2ccccc2C)sc(C(=O)c2ccccc2)c1N,-30.6%,
CCOc1ccc(NC(=O)C2CCN(S(=O)(=O)c3cc(-c4noc(C)n4)ccc3C)CC2)cc1,4.51%,
COc1ccc(S(=O)(=O)/N=C2\C=C(NS(=O)(=O)c3ccccc3)C(=O)c3ccccc32)cc1,,10 µM (active)
O=C(CN1C(=O)COc2ccccc21)NCCN1CCc2ccccc2C1,-19.6%,
CCOc1ccc(NC(=O)c2c(NCc3cccc(OC)c3OC)sc3c2CCC3)cc1,-1.31%,

Structure (SMILES),"activity change, negative = inhibition",Potency
COc1ccc(-c2noc(-c3ccc(N4CCN(c5ccccc5)CC4)c([N+](=O)[O-])c3)n2)cc1OC,-13.6%,
COC(=O)c1ccc(COc2ccc(/C=C/C(=O)c3ccc(OC)c(CSCC(=O)O)c3)cc2OC)cc1,,39.8 µM (active)
Cc1ccc(Nc2c(-c3ccc(Cl)cc3)nc3sccn23)c(C)c1,,28.2 µM (active)
O=[N+]([O-])c1cc(Br)c(O)c(/C=N/Nc2nc3ccccc3s2)c1,,35.5 µM (active)
CC1CCCN(CC(O)COCc2ccccc2)C1 (centres undefined),-6.53%,
O=C(c1ccccc1F)N1CCC(c2nc3c(nnn3Cc3cccc(F)c3)c(=O)[nH]2)CC1,-3.32%,
COc1ccc(CCNC(=O)NS(=O)(=O)c2ccc(C)cc2)cc1OC,-5.09%,
COc1cc(NC(=O)c2noc3c2CSc2ccccc2-3)cc(OC)c1OC,-8.66%,
O=C(NC1(C(F)(F)F)N=C(c2ccccc2)N(C2CCCCC2)C1=O)c1ccccc1F (centres undefined),-14.1%,
COc1ccc(CCNC(=O)CCc2c(C)nc3c(c(C)nn3-c3ccc(C)c(C)c3)c2C)c(OC)c1OC,-17%,
COc1ccc2ccccc2c1CNCc1ccccn1,,79.4 µM (active)
C[C@H](NC(=O)c1ccccc1)C(=O)OCC(=O)c1c[nH]c2ccccc12,3.43%,
Cc1cc(=O)n2[nH]c(-c3cccc(Cl)c3)cc2n1,-1.33%,
COCCNC(=O)CSc1c(C)cnc2c1c(=O)n(C)c(=O)n2C,4.31%,
COc1ccccc1-c1nnc(SCC(N)=O)o1,-1.92%,
O=C(CCSCc1ccccc1F)N1CCN(c2ccc(Cl)cc2)CC1,1.82%,
COc1ccccc1N1CCN(C2C(=O)c3ccccc3N2C(C)=O)CC1 (centres undefined),-23.9%,
O=c1c2cccnc2n(Cc2cccc(F)c2)c(=O)n1Cc1ccccc1Cl,41.6%,
COc1ccccc1Nc1nc(N)nc(N)c1S(=O)(=O)c1ccccc1,-19.9%,
c1ccc(C(c2ccccc2)N2CCN(Cc3nnnn3C3CCCCC3)CC2)cc1,4.36%,
CCOc1cc(C(=O)Nc2nnc3n2CCS3)cc(OCC)c1OCC,13.3%,
CCCCN(C)c1nnc(NC(=O)Nc2ccc(Br)c(C)c2)s1,1.07%,
COc1ccc(CCNC(=O)CCc2ccccc2O)cc1OC,11.6%,
CC(C)(c1ccccc1)c1ccc(OCCN)cc1,-0.871%,
